Where “and” joins values, the source holds several entries; their conditions need not be identical. Identical values can stand only once. Hit rate of the full screen: of about 300,000 compounds, about 520 (0.17%) were called active. For the sample, actives were picked, then their nearest neighbours and some compounds at random. Values without a mark were called inactive. No stated cut-off is given here; in the data, active means inhibition above about 50%; inconclusive means no clear call, values can overlap the other calls; inactive means below that.
Experiment: PubChem AID 1554
Conditions: BJeLR (HRASV12) viability, CellTiter-Glo ATP luminescence, 48 h; active compounds read high; concentration not given here

SMILES	inhibition
O=C(NCc1ccco1)c1ccc(NS(=O)(=O)c2cccc([N+](=O)[O-])c2)cc1	5.53%
O=C(CCC(=O)NNc1nc2ccccc2c2nc(-c3ccccc3)nn12)NCCCN1CCCC1=O	0.872%
COc1ccc(S(=O)(=O)N2CCOCC2)cc1NC(=O)COc1ccccc1	-1.51%
CN1CCN(c2ccc(NC(=O)c3ccccc3)cc2)CC1	-5.43%
CCN(CC)CCCN=C(N)N	-2.78%
COc1ccc(C2=NOC(Cn3nc(C(=O)NCc4ccc5c(c4)OCO5)cc3-c3ccccc3)C2)cc1 (stereo unspecified)	8.13%
Cc1cc(C)c(NC(=O)CN2CCCCCC2)c(C)c1	-2.78%
COc1ccc(C(=O)O)cc1S(=O)(=O)NCc1cccnc1	4.17%
O=C(/C=C/c1ccc([N+](=O)[O-])o1)NNC(=O)c1ccc(F)cc1	60.3% (active)
COC(=O)c1ccc(C(=O)Nc2cc(Cl)ccc2Cl)cc1NC(=O)c1ccccc1C	5.33%
Cc1cc([N+](=O)[O-])nn1Cc1ccc(F)cc1	7.4%
CC(C)(C)OC(=O)NC(Cc1ccccc1)C(=O)NC(CSC1CCCCO1)C(=O)NN (stereo unspecified)	10.4%
CCCn1c(=N)n(CC(=O)c2ccc(Cl)c(Cl)c2)c2ccccc21	3.45%
Cc1cc(C)n(-c2ccc(C(=O)O)cc2[N+](=O)[O-])n1	3.87%
COc1ccc(/C=C(\C#N)c2c[nH]c3ccccc23)cc1	52.5% (active)
CC(=O)N1CCN(c2ccc(NCc3ccc(C(C)C)cc3)cc2)CC1	-2.24%
COC(=O)[C@H]1[C@H]2C[C@H]3c4[nH]c5ccccc5c4CCN3C[C@@H]2CC[C@@H]1O	-6.61% and 2.06%
O=C(NCc1ccccc1Cl)c1ccc2c(=O)n(CC3CCCO3)c(=S)[nH]c2c1 (stereo unspecified)	9.1%
CCCOc1ccc(C(=O)C(CCC(CNCC)C(=O)c2ccc(OCCC)cc2)CNCC)cc1 (stereo unspecified)	137% (active)
CC(C)(C)c1ccc(/C=C2\SC(=O)N=C2N)cc1	-2.23%
Oc1ccc2ccccc2c1N=Nc1nccs1	77.1% (active)
CCc1ccc(OCC2c3cc(OC)c(OC)cc3CCN2C(C)=O)cc1 (stereo unspecified)	-19.6%
Cc1ccccc1NC(=O)c1nn(-c2ccc(F)c(F)c2)ccc1=O	-12.5%

SMILES	inhibition
CCOc1ccc(C(CC(=O)O)NC(=O)C23CC4CC(CC(C4)C2)C3)cc1OC (stereo unspecified)	8.09%
N#Cc1cccc(CN2CCC(=O)N([C@H](CO)c3ccccc3)CC2)c1	4.84%
CSCCC(NC(=O)COc1ccccc1)C(=O)OCCOc1ccc(Br)cc1 (stereo unspecified)	5.25%
CC[C@H]1CC2CN3CCc4c([nH]c5ccccc45)C(C(=O)OC)(C2)C13 (stereo partly specified)	2.65%
COc1cccc(C(=O)Nc2ccc(N3CCCC3)cc2)c1	52.9% (active)
C=CCNc1nc(N)c([N+](=O)[O-])c(NC2CCCCC2)n1	-1.25%
CCOC(=O)c1c(C)[nH]c2c1-c1ccccc1C(=O)C2=O	74.1% (active)
COc1ccc(C2=NS(=O)(=O)N(C)C(C(=O)N3CCCCC3)=C2)cc1	-1.58%
O=C(NNC(=O)c1ccccc1[N+](=O)[O-])Nc1ccccc1C(F)(F)F	1.35%
CC1(C)CC(=O)C=C(N2CCCC2)C1	0.434%
CC1(C)CC(=O)C(C=NCCN2CCN(C(=S)Nc3cccc(Cl)c3)CC2)=C(O)C1	8.42%
Cc1cccc(-n2ncc(C#N)c2-n2cccc2)c1	-4.28%
Cc1cc(F)ccc1NC(=O)C(C)n1c2ccccc2c2nc(=O)cc(C)n21 (stereo unspecified)	-6.86%
Cc1ccc2cc(C#N)c(NCCNC(=S)NCCCN3CCOCC3)nc2c1	4.4%
O=[N+]([O-])c1cc(Br)c(O)c(/C=N/Nc2nc3ccccc3s2)c1	7.46%
Cn1c(Cc2cccs2)nnc1SCC(=O)Nc1ccccc1	-23.8%
CCOC(=O)C1CCN(S(=O)(=O)c2ccc3c(c2)N(C(C)=O)CCO3)CC1	6.7%
COc1ccc(/C=C/C2=CC(C)(C)NC(=S)N2)c(OC)c1	-7.98%
COc1cc(NS(=O)(=O)c2ccc(NC(=O)CN3C(=O)c4ccccc4C3=O)cc2)ncn1	-1.96%
C=CCc1c(C)nc2cc(-c3ccccc3)[nH]n2c1=O	2.64%
COc1ccc(C(=O)N[C@H](C(=O)NCc2ccccc2)C(C)C)cc1	-8.87%
Cc1c(C(=O)N(Cc2ccccc2)Cc2cccnc2)cnn1-c1ccc(F)cc1	-6%
CC1(C)CC(N2CCN(C(c3ccccc3)c3ccccc3)CC2)=CC(=[N+]2CCCCC2)C1	70.6% (active)
